Compound activity as filed in PubChem BioAssay.
RORgamma inh – inhibitors of mouse ROR gamma transcriptional activity. P51450. Drosophila S2 Gal4-RORgamma UAS-luciferase reporter, 20 h. Potency, µM (top dose mostly 53.6 µM), usual class: inhibitors. 310,000 compounds, 5.4% hits; note: nearly all actives have a fitted effect of over 60% in size
Target sequence (P51450 whole entry, looked up, the tested form may be a part): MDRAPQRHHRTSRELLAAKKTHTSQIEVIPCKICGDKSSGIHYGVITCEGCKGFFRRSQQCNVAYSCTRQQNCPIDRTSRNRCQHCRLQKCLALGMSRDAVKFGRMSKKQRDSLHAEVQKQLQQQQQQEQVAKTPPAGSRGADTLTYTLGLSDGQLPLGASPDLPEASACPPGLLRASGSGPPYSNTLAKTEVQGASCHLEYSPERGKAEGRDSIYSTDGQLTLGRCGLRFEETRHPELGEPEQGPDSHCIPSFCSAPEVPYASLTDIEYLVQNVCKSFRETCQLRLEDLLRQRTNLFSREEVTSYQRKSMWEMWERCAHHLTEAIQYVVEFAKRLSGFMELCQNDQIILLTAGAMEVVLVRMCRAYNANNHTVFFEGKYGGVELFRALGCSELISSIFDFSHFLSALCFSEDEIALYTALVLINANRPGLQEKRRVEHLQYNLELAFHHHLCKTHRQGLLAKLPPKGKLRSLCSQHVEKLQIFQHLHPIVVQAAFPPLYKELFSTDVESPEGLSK
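Compounds are pin-transferred onto Drosophila Schneider cells expressing a copper-inducible Gal4–ROR gamma transactivation domain fusion. After 1 hr, copper sulfate is added to 700 uM final; luciferase is read 20 hr later.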
rTrxR1 inhibitor – inhibitors of rat thioredoxin reductase 1; O89049; recombinant rTrxR1, NADPH fluorescence consumption, selenite substrate; Potency, µM (titrated, usually from 114 µM), actives largely listed as inhibitors; 390,000 compounds, 1% hits; AID 588453; note: nearly all actives have a fitted effect of over 65% in size
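Rat TrxR1 (90 nM in the dispensed reagent) was pre-reduced with 400 uM NADPH for 5 min at room temperature, then incubated with compound for 15 min. After 400 uM selenite was added, NADPH fluorescence (Ex 340/Em 450 nm) was followed for 8 min.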
TrxR1 substrate – substrates of rat thioredoxin reductase 1; O89049; purified TrxR1 substrate turnover, NADPH consumption readout; Potency, µM (top dose mostly 114 µM); 390,000 compounds, 0.01% hits; AID 588456; note: nearly all actives have a fitted effect of over 50% in size
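Rat TrxR1, dispensed at 90 nM, was prereduced with 400 uM NADPH (final) for 5 min at ~22 deg C, then incubated with compound 15 min before 400 uM selenite. A first-read NADPH fluorescence drop versus no-compound background flagged substrates.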
VP16 counter – inhibits Gal4-VP16 luciferase reporter, ROR gamma counter-screen; Potency, µM (doses to about 53.6 µM), usual class: inhibitors; 310,000 compounds, 3.5% hits; Drosophila S2 Gal4-VP16 UAS-luciferase, luminescence, 20 h;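 note: Gal4-VP16 expression switched on by copper sulfate through the metallothionein promoter; nearly all actives have a fitted effect of over 50% in size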
Coupling enz – coupling enzyme interference in Giardia aldolase counter-screen; coupling enzyme system counterscreen, AmpLite Red fluorescence; activity change, negative = inhibition, % at 58.2 µM, hits read low; 290,000 compounds, 0.67% hits; in the data active = activity change below about -30%
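Coupling enzymes only (glyceraldehyde-3-phosphate) + compound, at 57.5 uM final, 10 min RT; add substrate/coupling/AmpLite Red mix, 20 min RT; fluorescence ex 525/em 598 nm. Actives flag coupling-system interference.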
GALK inh – galactokinase (human) inhibition; P51570; Purified GALK, Kinase-Glo residual ATP luminescence; Potency, µM (top dose mostly 57.5 µM), hits mostly inhibitors; 270,000 compounds, 0.007% hits; AID 1868
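Kinase-Glo Plus luminescence measured ATP left after a 1 h room-temperature reaction. The reaction used 5 nM GALK, 100 uM galactose and 35 uM ATP at pH 8.0 (20 mM HEPES, 5 mM MgCl2, 60 mM NaCl, 1 mM DTT, 0.01% BSA).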
Numbers stand for hits; [ ] = another dose, or the depositor's remark. Compounds with a hit are over-represented: about 5.9% of the library has one in this group of screens. Unless noted, calls come from the whole dose curve; as a rule, active = well fitted curve in the direction sought with a large enough effect; inconclusive = small, poorly fitted or top-dose-only effect, or another doubt; inactive = no such curve, though single readings can be large; an effect the other way counts as inactive or inconclusive.

How did Cc1cccc(CCNC(=O)C2CCC(CNS(=O)(=O)c3cccs3)CC2)c1 (stereo not given) do in these assays?
RORgamma inh: inactive; rTrxR1 inhibitor: inactive; TrxR1 substrate: inactive; VP16 counter: inactive; Coupling enz: inactive; GALK inh: inactive

Results for N#Cc1ccsc1NC(=O)COC(=O)CCCSc1nc2ccccc2s1 ?
RORgamma inh: inconclusive; rTrxR1 inhibitor: inactive; TrxR1 substrate: inactive; VP16 counter: 5µM; Coupling enz: inactive; GALK inh: inactive

What do the screens show for `CCCCc1ccc(NC(=O)COc2ccc(C(=O)Nc3ccccc3OC)cc2)cc1`?
RORgamma inh: inactive; VP16 counter: inactive; Coupling enz: inactive; GALK inh: inactive

Results for O=C(N/N=C\C=C\c1ccc([N+](=O)[O-])o1)c1cccs1 ?
RORgamma inh: 7.9µM; rTrxR1 inhibitor: 7.9µM; TrxR1 substrate: inactive; VP16 counter: 11µM; Coupling enz: inactive; GALK inh: inactive

How did O=C(CCCCC(=O)Nc1ccc(F)cc1F)Nc1ccc(F)cc1F do in these assays?
rTrxR1 inhibitor: inactive; TrxR1 substrate: inactive

How did Cc1c(C(=O)N/N=C/c2cccc(O)c2)nnn1-c1nonc1N do in these assays?
RORgamma inh: inactive; rTrxR1 inhibitor: inactive; TrxR1 substrate: inactive; VP16 counter: inactive; Coupling enz: inactive; GALK inh: inactive

What do the screens show for `Oc1ccccc1-c1cc(-c2ccccc2Cl)[nH]n1`?
RORgamma inh: 4.47µM; rTrxR1 inhibitor: inactive; TrxR1 substrate: inactive; VP16 counter: inconclusive; Coupling enz: inactive; GALK inh: inactive

Results for COc1cc(/C=C2/SC(=O)NC2=O)ccc1OCc1ccccc1 ?
RORgamma inh: inconclusive; rTrxR1 inhibitor: inactive; TrxR1 substrate: inactive; VP16 counter: inconclusive; Coupling enz: inactive; GALK inh: inactive

How did C/C(=N\NC(=O)c1cccc(C)c1O)c1ccc(NC(=O)Cc2ccccc2)cc1 do in these assays?
RORgamma inh: 11µM; rTrxR1 inhibitor: inactive; TrxR1 substrate: inactive; VP16 counter: inconclusive; GALK inh: inactive

What do the screens show for `CCS(=O)(=O)c1ncc(Cl)c(C(=O)N(Cc2ccccc2)Cc2ccco2)n1`?
rTrxR1 inhibitor: 2.8µM; TrxR1 substrate: inactive

Results for COC(=O)c1c(NC(=O)CCS(=O)(=O)c2ccccc2)sc2c1CCN(C)C2 ?
RORgamma inh: inactive; rTrxR1 inhibitor: inconclusive; TrxR1 substrate: inactive; VP16 counter: inactive; Coupling enz: inactive; GALK inh: inactive

Results for COc1cc(/C=N/NC(=O)c2cccc([N+](=O)[O-])c2)ccc1OCc1ccc(C)cc1 ?
RORgamma inh: 2.51µM; rTrxR1 inhibitor: inactive; TrxR1 substrate: inactive; VP16 counter: inactive; Coupling enz: inactive; GALK inh: inactive

What do the screens show for `COCCc1nnc(NC(=O)C(C)C)s1`?
RORgamma inh: inactive; rTrxR1 inhibitor: inactive; TrxR1 substrate: inactive; VP16 counter: inactive; Coupling enz: inactive; GALK inh: inactive

How did O=C(O)CCN1CCN(S(=O)(=O)c2ccc3ccccc3c2)CC1 do in these assays?
rTrxR1 inhibitor: inactive[11.4 µM]; TrxR1 substrate: inactive; Coupling enz: inactive; GALK inh: inactive

What do the screens show for `CCC(=O)Nc1cccc(-c2nc3ccccc3o2)c1`?
RORgamma inh: inactive; rTrxR1 inhibitor: inactive; TrxR1 substrate: inactive; VP16 counter: inconclusive; Coupling enz: inactive; GALK inh: inactive

How did Cc1cnc2c3c(cc(Cl)c2c1)-c1ccccc1S(=O)(=O)N3 do in these assays?
rTrxR1 inhibitor: 32µM; TrxR1 substrate: inactive

What do the screens show for `O=C(NNC(=O)c1ccccc1C(=O)O)c1ccc(-c2ccccc2)cc1`?
RORgamma inh: 14.1µM; VP16 counter: inactive; Coupling enz: inactive; GALK inh: inactive

What do the screens show for `Nc1nc(-c2ccco2)c(-c2ccco2)s1`?
RORgamma inh: inactive; rTrxR1 inhibitor: 50µM; TrxR1 substrate: inactive; VP16 counter: inactive; Coupling enz: inactive; GALK inh: inactive

Results for COc1cc2c(cc1NC(=O)CSc1nc3ccccc3[nH]1)oc1ccccc12 ?
RORgamma inh: inactive; rTrxR1 inhibitor: inactive; TrxR1 substrate: inactive; VP16 counter: inactive; Coupling enz: inactive; GALK inh: inactive

What do the screens show for `Cc1ccc(O)c(C=Nc2ccc3[nH]ncc3c2)c1`?
RORgamma inh: inactive; rTrxR1 inhibitor: inactive; TrxR1 substrate: inactive; VP16 counter: inconclusive; Coupling enz: inactive
